Sampled rows, rich in hits. Any-hit rate of the full collection: about 5.8%.
KB-V1 cytotox: KB-V1 MDR subline cytotoxicity | KB-V1 MDR cells viability, CellTiter-Glo, 72 h | Potency, µM (series often up to 46.1 µM), hits mostly cytotoxic | 3.4% of 400,000 active; note: % is set by controls: 0 for no effect and ±100 for the full control effect; nearly all actives have a fitted effect of over 60% in size
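Following 72 h at 37 degrees C with compound, KB-V1 cell viability was read by CellTiter-Glo luminescence, medium being phenol-red-free DMEM plus 10% FBS; concentration-response parameters came from normalized, curve-fitted qHTS data.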
SW480 rereplic: DNA re-replication induction in SW480 cells. SW480 DNA re-replication, Hoechst DNA content imaging, 48 h. 1.8% of 340,000 active. Potency, µM (series often up to 46.1 µM), inactives show at the highest dose re-replication activation, hits mostly activators. AID 624297; note: % of control where 0% means no effect; nearly all actives have a fitted effect of over 55% in size
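Image-based DNA-content assay: after two days of treatment, nuclei were labelled with the DNA dye Hoechst and imaged, and hits were compounds raising the count of nuclei showing high fluorescence intensity.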
KB-3-1 tox: kills parental KB-3-1 adenocarcinoma cells; KB-3-1 viability, CellTiter-Glo ATP luminescence, 72 h; Potency, µM (highest dose often 46.1 µM), actives largely listed as cytotoxic; 1.4% of 400,000 active; AID 1347075; note: % is set by controls: 0 for no effect and ±100 for the full control effect; nearly all actives have a fitted effect of over 60% in size
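Here the drug-naive KB-3-1 line serves as comparator for MDR sub-line selectivity; cells received compound titrations, 72 h at 37 °C, then CellTiter-Glo readout.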
PINK1 modulator: modulators of PINK1 expression | PINK1 immunofluorescence, high-content cytometry, 24 h | Potency, µM (titrated, usually from 76.6 µM), inactives show top-dose activation (PINK1 increase), actives largely listed as activators | 0.2% of 410,000 active; active = well fitted activation curve with a large enough effect; inconclusive = small, poorly fitted or top-dose-only effect; cell line not stated here; note: % of control where 0% means no effect; nearly all actives have a fitted effect of over 65% in size
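PINK1 protein, normally rapidly degraded, was detected by immunofluorescence after 24 hour compound treatment of a stable cell line. Titration data (5 concentrations) came from laser-scanning cytometry, with CCCP-treated wells as controls.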
ALOX12 inh: blocks human arachidonate 12S-lipoxygenase. purified 12hLO, xylenol orange hydroperoxide absorbance. Potency, µM (doses to about 108 µM), for inactives: at the highest dose activity change, negative = inhibition, most hits filed as inhibitors. 1.1% of 580,000 active; note: % is set by controls: 0 for no effect and ±100 for the full control effect
Target sequence (P18054 whole entry, looked up): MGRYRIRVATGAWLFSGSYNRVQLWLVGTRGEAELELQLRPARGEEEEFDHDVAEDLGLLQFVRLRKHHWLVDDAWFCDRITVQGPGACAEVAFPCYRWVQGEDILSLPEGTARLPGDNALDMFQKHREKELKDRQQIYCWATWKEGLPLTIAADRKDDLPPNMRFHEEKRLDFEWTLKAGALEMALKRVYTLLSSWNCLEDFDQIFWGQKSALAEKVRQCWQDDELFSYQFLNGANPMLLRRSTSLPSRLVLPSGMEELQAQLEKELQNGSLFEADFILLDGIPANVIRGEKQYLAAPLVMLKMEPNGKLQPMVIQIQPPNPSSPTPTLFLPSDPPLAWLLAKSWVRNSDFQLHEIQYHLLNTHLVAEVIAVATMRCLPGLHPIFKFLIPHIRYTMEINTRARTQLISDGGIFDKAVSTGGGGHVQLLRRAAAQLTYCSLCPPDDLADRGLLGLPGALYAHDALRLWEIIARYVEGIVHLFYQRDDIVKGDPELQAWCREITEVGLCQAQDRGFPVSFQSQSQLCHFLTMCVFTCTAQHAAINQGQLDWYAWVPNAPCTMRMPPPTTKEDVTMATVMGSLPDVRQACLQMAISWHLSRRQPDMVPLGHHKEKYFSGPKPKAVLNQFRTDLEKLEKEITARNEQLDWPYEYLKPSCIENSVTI
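Purified human 12hLO (150 nM final) in 25 mM Hepes, 0.01% Triton X-100, pH 7.0 was preincubated 15 min at room temperature with compound. Then 40 uM arachidonic acid was added, 30 min. Hydroperoxide was read by Fe-XO absorbance ratio 573/405 nm.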
MCF10A rereplic: inducers of DNA re-replication in MCF 10A breast cells | Potency, µM (series often up to 46.1 µM), without a hit: top-dose activity, positive = re-replication, usual class: activators | AID 624296 | MCF 10A DNA re-replication, Hoechst nuclear intensity, 48 h | 2.9% of 350,000 active; note: % of control where 0% means no effect; nearly all actives have a fitted effect of over 50% in size
Active calls of the source: *; ! = not active in a repeat; [ ] = remark or other dose. Unless noted, calls come from the whole dose curve; as a rule, active = well fitted curve in the direction sought with a large enough effect; inconclusive = small, poorly fitted or top-dose-only effect, or another doubt; inactive = no such curve, though single readings can be large; an effect the other way counts as inactive or inconclusive. Potency is the fitted concentration of half-maximal effect.

How did COc1ccc(C)cc1-n1nnnc1SCc1nc(CC(C)C)no1 do in these assays?
ALOX12 inh: -3%

What do the screens show for `c1ccc(-c2nc(NCC3CCCO3)c3oc4ccccc4c3n2)cc1` (configuration not stated)?
KB-V1 cytotox: 3.7µM*; SW480 rereplic: -4%; KB-3-1 tox: inactive; PINK1 modulator: -6%[38.3 µM]; ALOX12 inh: inconclusive; MCF10A rereplic: inconclusive

What do the screens show for `O=C(NCCN1CCOCC1)c1noc2c1CCc1ccccc1-2`?
KB-V1 cytotox: 12µM*; SW480 rereplic: -15%; KB-3-1 tox: inactive; PINK1 modulator: 2%[38.3 µM]; ALOX12 inh: -2%; MCF10A rereplic: -2%

What do the screens show for `CC(C)c1ccc(CNC(C)c2ccc(S(C)(=O)=O)cc2)cc1` (configuration not stated)?
ALOX12 inh: 55%

How did Cc1ccc(Cn2c(-c3nonc3N)nc3ccccc32)cc1 do in these assays?
KB-V1 cytotox: inactive; SW480 rereplic: 2%; KB-3-1 tox: inactive; PINK1 modulator: 16%; ALOX12 inh: 5%; MCF10A rereplic: 16%

What do the screens show for `O=C(CC(SCc1ccco1)c1ccc(O)cc1)c1cccs1` (configuration not stated)?
KB-V1 cytotox: inactive; SW480 rereplic: -3%; KB-3-1 tox: 21µM*; PINK1 modulator: -1%; ALOX12 inh: 4%; MCF10A rereplic: inconclusive

What do the screens show for `CCCCCc1c(-c2ccc(Br)cc2)ncn1CCc1ccccc1OC`?
KB-V1 cytotox: 16µM*; KB-3-1 tox: inconclusive; PINK1 modulator: 2%; ALOX12 inh: -102%

What do the screens show for `CC(OC(=O)c1ccc(NC(=O)CC#N)cc1)C(=O)Nc1ccc(Oc2ccccc2)cc1` (configuration not stated)?
ALOX12 inh: -12%

How did O=C(NCCc1ccccc1)Nc1ccc(CN2CCOC2=O)cc1 do in these assays?
ALOX12 inh: 28%

What do the screens show for `CCCCc1cnc2c(c1SCC(N)=O)c(=O)n(C)c(=O)n2C`?
ALOX12 inh: -2%

How did N#Cc1ccsc1NC(=O)CN1CCN(S(=O)(=O)c2ccc3ccccc3c2)CC1 do in these assays?
KB-V1 cytotox: 6.5µM*; SW480 rereplic: -1%; KB-3-1 tox: inactive; PINK1 modulator: 1%; ALOX12 inh: -14%; MCF10A rereplic: 23%

What do the screens show for `Cc1ccc(/C=C2\SC(=S)N(CCC(=O)N3CCCCC3)C2=O)cc1`?
KB-V1 cytotox: inactive; SW480 rereplic: -4%; KB-3-1 tox: inconclusive; PINK1 modulator: 2%; ALOX12 inh: -1%; MCF10A rereplic: 1%

How did COc1ccc2sc(N(CCCN(C)C)C(=O)c3ccc(S(=O)(=O)N4CCCc5ccccc54)cc3)nc2c1 do in these assays?
KB-V1 cytotox: 21µM*; SW480 rereplic: inconclusive; KB-3-1 tox: inactive; PINK1 modulator: -3%; ALOX12 inh: inconclusive; MCF10A rereplic: inconclusive

What do the screens show for `O=C(CCc1ccccc1)Nc1ccc(Cl)cn1`?
KB-V1 cytotox: inconclusive; SW480 rereplic: 6.5µM*; KB-3-1 tox: 5.8µM*; PINK1 modulator: 0%; ALOX12 inh: 0%; MCF10A rereplic: 5.8µM*

What do the screens show for `Cc1ccc(S(=O)(=O)N2CCN(CCNC(=O)c3cccc(C(F)(F)F)c3)CC2)cc1`?
ALOX12 inh: 28µM*

Results for Cc1cccc(N2CC(C(=O)Nc3nnc(SCCC4OCCO4)s3)CC2=O)c1 (configuration not stated) ?
KB-V1 cytotox: inactive; SW480 rereplic: -1%; KB-3-1 tox: inactive; PINK1 modulator: -1%; ALOX12 inh: 8.9µM*; MCF10A rereplic: -2%

How did O=C(CSc1nc2ccccc2s1)Nc1cc(C(F)(F)F)ccc1Cl do in these assays?
ALOX12 inh: -2%

Results for NS(=O)(=O)c1ccc(NC(=O)CN2C(=O)COc3ccc(Cl)cc32)cc1 ?
KB-V1 cytotox: inactive; KB-3-1 tox: inactive; PINK1 modulator: 9%; ALOX12 inh: 45µM*

What do the screens show for `N#Cc1c(C2CC2)cc(C(F)(F)F)[nH]c1=O`?
ALOX12 inh: 5%

How did Cc1ccc(C(=O)OCc2ccc(C#N)cc2)cc1C do in these assays?
ALOX12 inh: -48%

Results for CCc1c(C(=O)Nc2cc(C)ccc2OC)[nH]c(C)c1C(C)=O ?
KB-V1 cytotox: inactive; SW480 rereplic: -20%; KB-3-1 tox: inactive; PINK1 modulator: 10%; ALOX12 inh: 9%; MCF10A rereplic: inconclusive

Results for CN(Cc1ccccc1)Cc1nc2c(c(=O)n(C)c(=O)n2C)n1Cc1ccccc1Cl ?
KB-V1 cytotox: 9.2µM*; SW480 rereplic: -7%; KB-3-1 tox: inactive; PINK1 modulator: 3%[38.3 µM]; ALOX12 inh: 1%; MCF10A rereplic: -3%

How did CCN(CC(=O)Nc1ccccc1OC)C(=O)Cc1nc(-c2ccccc2)oc1C do in these assays?
ALOX12 inh: 6%

Results for Cc1ccc(S(=O)(=O)NC(C)(C)CN2CCc3ccccc3C2)cc1 ?
KB-V1 cytotox: inconclusive; SW480 rereplic: 6.5µM*; KB-3-1 tox: inactive; PINK1 modulator: 0%; ALOX12 inh: -12%; MCF10A rereplic: 20%

Results for CC(NCc1ccc2c(c1)OCO2)C(=O)N1CCc2ccccc21 (configuration not stated) ?
KB-V1 cytotox: 5.2µM*; SW480 rereplic: inconclusive; KB-3-1 tox: inactive; PINK1 modulator: 3%; ALOX12 inh: -5%; MCF10A rereplic: -70%

What do the screens show for `COc1ccc(N2C(=O)CN(C3CCCCC3)[C@H]3CS(=O)(=O)C[C@H]32)cc1`?
ALOX12 inh: 10µM*

What do the screens show for `COC(=O)c1c(NC(=O)c2ccccc2N(C)S(=O)(=O)c2ccccc2)sc2c1CCCC2`?
KB-V1 cytotox: 6.5µM*; SW480 rereplic: 12µM*; KB-3-1 tox: 4.6µM*; PINK1 modulator: 3%; ALOX12 inh: 1%; MCF10A rereplic: inconclusive

What do the screens show for `Cc1cc(/C=C/C(=O)c2ccc(F)cc2)cc(C)c1O`?
ALOX12 inh: 45µM*

Results for Cc1cc2nc(-c3cccc(NC(=O)c4cc([N+](=O)[O-])ccc4N4CCOCC4)c3)oc2cc1C ?
ALOX12 inh: 21%

Screens from PubChem BioAssay.
